Counter-ions that a name gives are not always drawn.
tested on: Saccharomyces cerevisiae BY4741 SeMeCo community; assay: z-score of subpopulation abundance vs DMSO median, subpopulation auxotrophic for H; higher = larger share of this subpopulation than in DMSO controls; conditions: 10 µM; 24 h; SM minimal medium; subpopulation (auxotrophy): H
Method in brief: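 A Saccharomyces cerevisiae BY4741 community carried four plasmids, each restoring one auxotrophy and encoding a distinct fluorescent protein. It was pre-grown overnight to OD600 1.0, diluted to 0.3, and 70 µl was added to 384-well plates acoustically predosed with library drugs (10 µM final), then grown 24 h in minimal SM medium. Cells were paraformaldehyde-fixed and imaged by automated confocal microscopy, with single-auxotroph fluorescent strains setting thresholds and autofluorescence correction. Each subpopulation's abundance was scored as a z-score against the vehicle-well median.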

SMILES | z-score of subpopulation abundance
O=C(Cn1cnnn1)N[C@@H]1C(=O)N2C(C(=O)O)=C(CSc3nncs3)CS[C@H]12 [Ceftezole] | -1.12
O=C(NCCN1CCOCC1)c1ccc(Cl)cc1 | -0.65
CN1CCN(CCCN2c3ccccc3Sc3ccc(C(F)(F)F)cc32)CC1 [Trifluoperazine 2HCl] | -0.58
CCCCCCCCN=c1ccn(CCCCCCCCCCn2ccc(=NCCCCCCCC)cc2)cc1 [Octenidine Dihydrochloride] | 13.2
CC1(C)S[C@@H]2[C@H](NC(=O)Cc3ccccc3)C(=O)N2[C@H]1C(=O)O [Penicillin G Sodium] | -0.3
CC(C)[C@H]1CC[C@H](C(=O)N[C@H](Cc2ccccc2)C(=O)O)CC1 [Nateglinide] | 0.66
Nc1ccc(S(=O)(=O)NC(=O)c2ccccc2)cc1 [Sulfabenzamide] | -0.19
COc1ccc(C(=O)NCc2ccc(OCCN(C)C)cc2)cc1OC [Itopride hydrochloride] | -0.37
COc1ccc(-c2nc3cc(C4=NNC(=O)CC4C)ccc3[nH]2)cc1 (stereo not given) [Pimobendan] | 0.76
CC(C)N1CCN(c2ccc(OCC3COC(Cn4cncn4)(c4ccc(Cl)cc4Cl)O3)cc2)CC1 (stereo not given) [Terconazole] | -0.38
COc1cc([C@@H]2c3cc4c(cc3[C@@H](O[C@@H]3O[C@@H]5CO[C@@H](c6cccs6)O[C@H]5[C@H](O)[C@H]3O)[C@H]3COC(=O)[C@H]23)OCO4)cc(OC)c1O [Teniposide] | 0.91
COc1ccc2c(c1)c(CC(=O)O)c(C)n2C(=O)c1ccc(Cl)cc1 [Indomethacin] | -0.68
N[C@@H](CCC(=O)O)C(=O)O [(S)-Glutamic acid] | 0.17
CC1(C)S[C@@H]2[C@H](NC(=O)Cc3ccccc3)C(=O)N2[C@H]1C(=O)O [Benzylpenicillin potassium] | -0.83
NC(=O)c1cnccn1 [Pyrazinamide] | -0.45
Cc1nnc(NS(=O)(=O)c2ccc(N)cc2)s1 [Sulfamethizole] | -1.02
CCC[C@@H]1C[C@@H](C(=O)N[C@@H]([C@H]2O[C@H](SC)[C@H](OP(=O)(O)O)[C@@H](O)[C@H]2O)[C@H](C)Cl)N(C)C1 [Clindamycin Phosphate] | -0.77
CN[C@@H]1[C@H](O[C@H]2[C@H](O[C@H]3[C@H](O)[C@@H](O)[C@H](N=C(N)N)[C@@H](O)[C@@H]3N=C(N)N)O[C@@H](C)[C@]2(O)C=O)O[C@@H](CO)[C@H](O)[C@H]1O [Streptomycin sulfate] | 0.36

SMILES | z-score of subpopulation abundance
O=c1[nH]cnc2c1ncn2[C@@H]1O[C@H](CO)[C@@H](O)[C@H]1O [Isoprinosine] | 0.09
C=C1c2cccc(O)c2C(O)=C2C(=O)[C@]3(O)C(O)=C(C(N)=O)C(=O)[C@@H](N(C)C)[C@@H]3[C@@H](O)[C@H]12 [Methacycline HCl] | 2.58
COC(=O)C1=C(C)NC(C)=C(C(=O)OC)C1c1ccccc1[N+](=O)[O-] [Nifedipine] | 0.64
Nc1ccc(S(=O)(=O)c2ccc(N)cc2)cc1 [Dapson] | 0.61
NC(CO)(CO)CO [Trometamol] | -0.42
C[C@]1(COc2ccc(N3CCC(Oc4ccc(OC(F)(F)F)cc4)CC3)cc2)Cn2cc([N+](=O)[O-])nc2O1 [Delamanid] | 0.86
Nc1nc(=O)[nH]cc1F [Flucytosine] | 17.8
CO[C@@H]1[C@@H](O[C@@H]2O[C@H](C)[C@@H](O[C@H]3C[C@@](C)(O)[C@@H](O)[C@H](C)O3)[C@H](N(C)C)[C@H]2O)[C@@H](CC=O)C[C@@H](C)[C@@H](O[C@H]2CC[C@H](N(C)C)[C@@H](C)O2)/C=C/C=C/C[C@@H](C)OC(=O)C[C@H]1OC(C)=O [Acetylspiramycin (ASPM)] | 1
C[C@]12CC[C@@H]3c4ccc(OS(=O)(=O)O)cc4CC[C@H]3[C@@H]1CCC2=O [Estropipate] | -0.96
COc1ccnc(C[S+]([O-])c2nc3cc(-n4cccc4)ccc3[nH]2)c1C (stereo not given) [Ilaprazole sodium] | 5.12
CN1C[C@@H]2C[C@H]1CN2c1cc2c(cc1F)c(=O)c(C(=O)O)cn2C1CC1 [Danofloxacin Mesylate] | 0.54
c1ccc(-c2ccc(C(c3ccccc3)n3ccnc3)cc2)cc1 (stereo not given) [Bifonazole] | 1.08
CO/N=C(\C(=O)N[C@@H]1C(=O)N2C(C(=O)O)=CCS[C@H]12)c1csc(N)n1 [Ceftizoxime] | -0.86
C#C[C@]1(O)CC[C@H]2[C@@H]3CCC4=Cc5oncc5C[C@]4(C)[C@H]3CC[C@@]21C [Danazol] | -0.48
Nc1c(Br)cc(Br)cc1CN[C@H]1CC[C@H](O)CC1 [Ambroxol HCl] | -0.09
CCOC(=O)c1ccc(N)cc1 [Benzocaine] | 0.27
C[C@@H](O)[C@H]1C(=O)N2C(C(=O)[O-])=C(SC3Cn4cnc[n+]4C3)[C@H](C)[C@H]12 (stereo not given in full) [Biapenem] | -0.04
